In PubChem BioAssay (EPA / NIEHS):
Values joined by “and” are separate entries in the source; they are usually repeats but may differ in a detail not shown here. Equal entries are not always repeated. Inconclusive results are not listed. More than one record can exist for a structure, and the calls need not agree. Active and inactive are the calls of the source. Rule for the calls, unless noted: active = hit-call score of the fitted dose curve at least 0.9, where 1 is the maximum; inactive = score below 0.9.

Legend:
[1] = CCTE_Shafer_MEA_acute_network_burst_percentage: CCTE's Neural Acute Assay for Percentage of Network Bursts, Shafer Lab (AID 2284022);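 note: curves fitted for loss so actives lower network burst percentage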
Procedure, shortened: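 Rat cortical cultures, DIV 13/15; 20 min equilibration, 40 min baseline, compound 0.03-40 uM, 40 min recording, 37 C. Spikes: 300-5000 Hz band-pass, threshold 8x rms noise. Readout: % change in network-burst spike fraction; loss direction vs DMSO.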

[2] = CCTE_Shafer_MEA_acute_cross_correlation_area: CCTE's Neural Acute Assay for Area of Cross Correlation, Shafer Lab (AID 2284024);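 note: area under pooled inter-electrode spike cross-correlation near zero lag as percent change from own baseline; curves fitted for loss of cross-correlation area so actives lower synchrony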
Procedure, shortened: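 Rat cortical cultures, DIV 13/15, MEA; spikes detected at 8x rms noise (300-5000 Hz band-pass). Compound 0.03-40 uM, ≥3 wells each. Readout: % change in pooled inter-electrode cross-correlation area vs own baseline; DMSO negative control.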

[3] = CCTE_Shafer_MEA_acute_cross_correlation_HWHM: CCTE's Neural Acute Assay for Cross Correlation at Half Width at Half Maximum, Shafer Lab (AID 2284026);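 note: percent change per well from pre-dose baseline in spike cross-correlogram half width; hits are a decrease in cross-correlogram half width relative to DMSO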
Procedure, shortened: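 Read-out: half width at half maximum of action-potential cross-correlogram, percent change versus pre-treatment baseline, fitted in loss direction against DMSO. Rat cortical cultures, DIV 13 or 15, dosed 0.03-40 uM, 40-min recordings at 37 C.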

[4] = CCTE_Shafer_MEA_dev_firing_rate_mean: CCTE's Neural Network Formation Assay for Mean Firing Rate, Shafer Lab (AID 2284031);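 for AC50: curve fitted for loss of firing so AC50 reflects decreased mean firing rate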
Procedure, shortened: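 Read-out: spike count/recording length, averaged over active electrodes, then AUC across days 5, 7, 9, 12. Rat cortical cultures on MEA; continuous 12-day exposure, media and treatment renewed DIV 5, 9; DMSO baseline.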

[5] = CCTE_Deisenroth_AIME_384WELL_CTox_Active: Cytotoxicity Assessment (CTOX) in CCTE's 384-well Estrogen Receptor Transactivation Assay with AIME metabolic competence (metabolism positive), Deisenroth Lab (AID 2284037; active = hit-call score of the fitted dose curve at least 0.9, where 1 is the maximum;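 note: chemicals first conditioned 2 h by alginate-bound induced rat liver S9 before cells; activity means signal loss indicating cell death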)
Procedure, shortened: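 Cytotoxicity in VM7Luc4E2 breast cells, 24 hour, measured as protease-substrate fluorescence loss, after 2-hour metabolic conditioning with induced rat hepatic S9 in alginate microspheres. Concentrations 0.002 - 200 uM, 10 points, bidirectional fitting.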

[6] = target: Estrogen receptor (Homo sapiens) (UniProt P03372); assay: CCTE_Deisenroth_AIME_384WELL_LUC_Inactive: CCTE's 384-well Estrogen Receptor Transactivation Assay without AIME metabolic competence (ERTA luciferase; metabolism negative), Deisenroth Lab (AID 2284038; active = hit-call score of the fitted dose curve at least 0.9, where 1 is the maximum;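 note: hits raise estrogen receptor luciferase signal so potencies reflect agonists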)
Chain of Estrogen receptor (Homo sapiens) (P03372 whole entry, looked up): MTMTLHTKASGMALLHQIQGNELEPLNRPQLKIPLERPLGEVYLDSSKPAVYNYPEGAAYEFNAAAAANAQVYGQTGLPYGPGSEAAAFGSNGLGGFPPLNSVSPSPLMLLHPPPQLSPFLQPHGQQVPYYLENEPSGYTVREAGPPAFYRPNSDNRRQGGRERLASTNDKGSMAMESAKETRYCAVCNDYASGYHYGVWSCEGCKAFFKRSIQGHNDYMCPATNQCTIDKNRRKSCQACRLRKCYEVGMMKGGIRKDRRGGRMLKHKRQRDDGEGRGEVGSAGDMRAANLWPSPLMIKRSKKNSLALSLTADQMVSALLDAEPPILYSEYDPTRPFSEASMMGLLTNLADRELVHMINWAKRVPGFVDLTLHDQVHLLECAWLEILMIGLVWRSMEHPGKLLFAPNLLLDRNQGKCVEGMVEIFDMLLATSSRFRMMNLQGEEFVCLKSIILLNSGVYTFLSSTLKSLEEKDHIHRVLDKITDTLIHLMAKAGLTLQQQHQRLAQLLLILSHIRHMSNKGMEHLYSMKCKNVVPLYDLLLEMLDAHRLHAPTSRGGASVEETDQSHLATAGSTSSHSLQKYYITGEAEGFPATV
Procedure, shortened: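 Metabolism-negative mode: AIME lids stamped in alginate-water, no hepatic S9. 2 h chemical incubation → medium onto VM7Luc4E2 ERTA, 24 h. Readout luciferase luminescence; gain-of-signal fit vs 17beta-estradiol. Conc. 0.002 - 200 uM.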

[7] = CCTE_Shafer_MEA_dev_active_electrodes_number: CCTE's Neural Network Formation Assay for Number of Active Electrodes, Shafer Lab (AID 2284040; active = hit-call score of the fitted dose curve at least 0.9, where 1 is the maximum;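 for AC50: potency for loss of active electrodes versus DMSO so lower counts are hits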)
Procedure, shortened: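 Developing rat cortical networks on MEAs, exposed DIV 0–12. Value is the AUC of active-electrode counts (≥5 spikes/min) from days 5, 7, 9, 12, relative to DMSO.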

[8] = target: Estrogen receptor (Homo sapiens) (UniProt P03372); assay: CCTE_Deisenroth_AIME_384WELL_LUC_Shift: CCTE's 384-well Estrogen Receptor Transactivation Assay with AIME metabolic competence data shift (ERTA luciferase; difference in metabolism positive and negative), Deisenroth Lab (AID 2284041);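 note: shift is response with S9 minus without S9 so positive means metabolism raised ER signal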
Procedure, shortened: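 Test chemicals (0.002–200 uM, 10-point) were pre-incubated 2 h with alginate microspheres containing phenobarbital/beta-naphthoflavone-induced male Sprague Dawley rat liver S9 or water, then medium was transferred to VM7Luc4E2 cells for 24 h luciferase readout; shift = S9-positive minus S9-negative normalized response.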

[9] = CCTE_Shafer_MEA_dev_burst_rate: CCTE's Neural Network Formation Assay for Burst Rate, Shafer Lab (AID 2284042);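 for AC50: potency for loss of burst rate below DMSO control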
Procedure, shortened: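 Primary rat cortical neurons on PEI-coated 48-well MEA plates (laminin added with cells at plating) (16 electrodes/well), exposed from plating to day 12, dosing renewed at DIV 5 and 9. Burst rate averaged over active electrodes, recorded DIV 5, 7, 9, 12, summarized as AUC; loss versus DMSO.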

[10] = CCTE_Shafer_MEA_dev_bursting_electrodes_number: CCTE's Neural Network Formation Assay for Number of Bursting Electrodes, Shafer Lab (AID 2284043; active = hit-call score of the fitted dose curve at least 0.9, where 1 is the maximum;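 for AC50: potency is for loss of bursting electrodes relative to DMSO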)
Procedure, shortened: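 Number of electrodes reaching ≥1 burst every 2 min was recorded at DIV 5, 7, 9 and 12 and collapsed as trapezoidal area under the curve. Cultures were rat cortical neurons on MEA plates, dosed continuously from plating with medium and treatment refreshed on DIV 5 and 9.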

[11] = CCTE_Shafer_MEA_dev_per_burst_interspike_interval: CCTE's Neural Network Formation Assay for Burst Interspike Interval, Shafer Lab (AID 2284044);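 for AC50: potency for a decrease of within-burst interspike interval below DMSO level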
Procedure, shortened: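 Readout is the average time between spikes inside single-electrode bursts, taken as a well mean across bursting electrodes. Cortical neurons from rat developed networks on MEA plates under continuous 12-day exposure; recordings on days 5, 7, 9 and 12 were integrated by trapezoidal AUC.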

[12] = CCTE_Shafer_MEA_dev_burst_duration_mean: CCTE's Neural Network Formation Assay for Mean Burst Duration, Shafer Lab (AID 2284045);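 for AC50: curve fitted for loss meaning shorter burst duration than DMSO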
Procedure, shortened: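 Mean single-electrode burst duration (first to last spike), averaged over bursting electrodes per well, then integrated as area-under-curve across recordings at days 5, 7, 9 and 12. Rat cortical cultures on MEAs, compound present from plating, refreshed at feeds.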

[13] = CCTE_Shafer_MEA_dev_interburst_interval_mean: CCTE's Neural Network Formation Assay for Mean Interburst Interval, Shafer Lab (AID 2284046);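 note: well-mean interburst interval of bursting electrodes as AUC over four recording days; curve fitted for decrease in interburst interval relative to DMSO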
Procedure, shortened: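 Recordings on days 5, 7, 9 and 12 give well-mean interburst interval across actively bursting electrodes, summarized as area under the curve. Cultures: rat cortical neurons, continuous exposure from day 0, compound renewed at feeds; decrease analyzed versus DMSO.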

[14] = CCTE_Shafer_MEA_dev_inter_network_spike_interval_mean: CCTE's Neural Network Formation Assay for Mean Inter-network Spike Interval, Shafer Lab (AID 2284047);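 for AC50: potency for a decrease in mean inter-network spike interval below DMSO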
Procedure, shortened: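 Primary rat cortical neurons on 16-electrode MEA wells, exposed from plating day 0 through DIV 12, compound renewed at DIV 5 and 9 media changes. Mean interval between network-spike peaks recorded DIV 5, 7, 9, 12; collapsed as trapezoidal AUC, fitted downward versus DMSO.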

[15] = CCTE_Shafer_MEA_dev_network_spike_peak: CCTE's Neural Network Formation Assay for Mean Number of Electrodes in Network Spike, Shafer Lab (AID 2284049);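 for AC50: fitted for loss of signal meaning fewer electrodes in network spikes than DMSO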
Procedure, shortened: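 Rat cortical primary culture, 1.5 x 10^5 cells/well, 48-well MEA (16 electrodes/well). Dosing day 0 through DIV 12, full media/compound exchange DIV 5, 9. AxIS adaptive spike detection; AUC over days 5/7/9/12; loss-of-signal vs DMSO.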

[16] = system: DIO2 (gene 1734); assay: CCTE_GLTED_hDIO2: CCTE's human Deiodinase 2 (DIO2) Inhibition Assay, Great Lakes Toxicology and Ecology Division (GLTED) Lab (AID 2284050; active = hit-call score of the fitted dose curve at least 0.9, where 1 is the maximum)
Procedure, shortened: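 Readout: absorbance from Sandell-Kolthoff detection of free iodide released by human DIO2 during a 3 h incubation with chemical. Cell-free format, n=3; activity fitted relative to DMSO negative control.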

[17] = target: Estrogen receptor (Homo sapiens) (UniProt P03372); assay: CCTE_Deisenroth_AIME_96WELL_LUC_Active: CCTE's 96-well Estrogen Receptor Transactivation Assay with AIME metabolic competence (ERTA luciferase; metabolism positive), Deisenroth Lab (AID 2284023; active = hit-call score of the fitted dose curve at least 0.9, where 1 is the maximum)
Procedure, shortened: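 Metabolism-positive mode: induced rat hepatic S9 in alginate microspheres conditions test solutions (0.002 - 200 uM, 10 points) for 2 hours. VM7Luc4E2 ER luciferase reporter cells then exposed 24 h; positive-direction fit against 17beta-estradiol, n=4 typical.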

[18] = target: Estrogen receptor (Homo sapiens) (UniProt P03372); assay: CCTE_Deisenroth_AIME_96WELL_LUC_Inactive: CCTE's 96-well Estrogen Receptor Transactivation Assay without AIME metabolic competence (ERTA luciferase; metabolism negative), Deisenroth Lab (AID 2284025; active = hit-call score of the fitted dose curve at least 0.9, where 1 is the maximum)
Procedure, shortened: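 Metabolism-negative arm: chemicals (0.002–200 uM, 10 points) incubated 2 h with alginate-water microspheres, then medium moved onto VM7Luc4E2 cells for 24 h luciferase read-out. Positive direction vs 17beta-estradiol; n≥4 experiments.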

[19] = CCTE_Deisenroth_AIME_96WELL_CTox_Active: Cytotoxicity Assessment (CTOX) in CCTE's 96-well Estrogen Receptor Transactivation Assay with AIME metabolic competence (metabolism positive), Deisenroth Lab (AID 2284028; active = hit-call score of the fitted dose curve at least 0.9, where 1 is the maximum)
Procedure, shortened: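 Cytotoxicity in VM7Luc4E2 breast cells after 24 h exposure to medium from a 2 h metabolic pre-incubation with induced rat hepatic S9 in alginate microspheres; fluorescent live-cell protease readout, 10-point series 0.002–200 uM, n=4.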

[20] = CCTE_Deisenroth_AIME_96WELL_CTox_Inactive: Cytotoxicity Assessment (CTOX) in CCTE's 96-well Estrogen Receptor Transactivation Assay without AIME metabolic competence (metabolism negative), Deisenroth Lab (AID 2284029; active = hit-call score of the fitted dose curve at least 0.9, where 1 is the maximum)
Procedure, shortened: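 Cytotoxicity in VM7Luc4E2 breast cells was scored as loss of fluorescent signal from a live-cell protease substrate 24 h after exposure, using bidirectional curve fitting. Test media came from a 2 h metabolism-negative pre-incubation (alginate-water, no hepatic S9) of compounds at 0.002-200 uM, with at least four replicates.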

Measured: AC50

CCOC(=O)C(C)OC(=O)c1cc(Oc2ccc(C(F)(F)F)cc2Cl)ccc1[N+](=O)[O-] (configuration not stated)
not listed: [16] | [17] | [18] | [19] | [20]
inactive: all other assays above

OC(c1ccc(Cl)cc1)(c1ccc(Cl)cc1)C(Cl)(Cl)Cl
active: [1] 20 µM | [3] 5.32 µM | [16] 76.4 µM
inactive: [2]

Cc1c(COC(=O)[C@@H]2[C@H](/C=C(\Cl)C(F)(F)F)C2(C)C)cccc1-c1ccccc1
inactive: [2] | [14]
active: [1] 0.225 µM | [3] 2.29 µM | [4] 847 nM and 2.07 µM | [7] 2.84 µM and 3.36 µM | [9] 768 nM and 2.7 µM | [10] 1.56 µM and 1.65 µM | [11] 3.23 µM and 3.43 µM | [12] 2.29 µM and 1.75 µM | [13] 2.8 µM and 2.26 µM | [14] 2.3 µM | [15] 1.51 µM and 1.19 µM

COC(=O)N(C(=O)N1CO[C@@]2(C(=O)OC)Cc3cc(Cl)ccc3C2=N1)c1ccc(OC(F)(F)F)cc1
active: [3] 24.3 µM | [7] 21.2 µM | [10] 15 µM | [15] 25.9 µM
not listed: [6] | [16] | [17] | [18] | [19] | [20]
inactive: all other assays above

Clc1nc(Cl)nc(Nc2ccccc2Cl)n1
inactive: [1] | [2] | [3]

CC1(C)C(C(=O)OC(C#N)c2cccc(Oc3ccccc3)c2)C1(C)C (configuration not stated)
inactive: [4] | [9] | [12] | [13]
active: [1] 1.54 µM | [2] 0.645 µM | [3] 28.6 µM | [7] 19 µM | [10] 15.4 µM | [11] 18.5 µM | [14] 2.56 µM | [15] 13.5 µM

CC1(C)C(C=C(Cl)Cl)C1C(=O)OC(C#N)c1cccc(Oc2ccccc2)c1 (configuration not stated)
inactive: [17] | [2] | [3] | [19] | [20] | [4] | [7] | [8] | [9] | [10] | [11] | [12] | [13] | [14] | [15]
active: [1] 1.94 µM | [18] 57 µM | [4] 2.98 µM | [6] 57.9 µM | [7] 9 µM | [9] 3.77 µM | [10] 6.24 µM | [13] 3.49 µM | [15] 11.4 µM

N#CN=C1SCCN1Cc1ccc(Cl)nc1
active: [1] 4.76 µM
not listed: [5] | [6] | [8] | [16] | [17] | [18] | [19] | [20]
inactive: all other assays above

CC(C)C1(C)N=C(c2ncccc2C(=O)O)NC1=O (configuration not stated)
inactive: [1] | [2] | [3]

CCCN(CC)CC1COC2(CCC(C(C)(C)C)CC2)O1 (configuration not stated)
active: [4] 0.066 µM | [7] 0.246 µM | [9] 0.136 µM | [10] 0.223 µM | [11] 0.234 µM | [12] 157 nM | [13] 0.325 µM | [14] 0.257 µM | [15] 0.305 µM
inactive: [1] | [2] | [3]
